Reference: PubChem BioAssay AID743313 (Broad Institute, 2014)
Values without a mark were called inactive. Active and inactive are the calls of the source.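 How the source made its calls: active means cell killing with a fitted half-maximal concentration no more than twice the top valid dose used; inconclusive means flat curve with a moderate signal drop, or poor fit; inactive means the rest.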

Assay: loss of HepG2 viability via ATP – cell-based, plate reader, dry powder, set 7, cytotoxicity control, dose response (AID 743313)
Conditions: ATP luminescence (CellTiter-Glo), 72 h; series mostly up to 26 µM; activity change, negative = cytotoxicity: at the top concentration

Row | SMILES | activity change, negative = cytotoxicity [%] | outcome
1 | Cc1ccc(OCCn2cnc3ccccc32)c(C(C)C)c1 | 6.12 | 
2 | CC(C)c1ccccc1NCCn1c(=S)[nH]c2ccccc21 | -21.6 | 
3 | Cc1ccc(OCCn2c(=S)[nH]c3ccccc32)cc1 | -6.11 | 
4 | S=c1[nH]c2ccccc2n1CCOc1ccc(Cl)cc1 | -18.1 | 
5 | Fc1ccc(OCCn2c(=S)[nH]c3ccccc32)cc1 | -11.5 | 
6 | Cc1cccc(OCCn2c(=S)[nH]c3cc(C(F)(F)F)ccc32)c1 | -32.5 | 
7 | CC(C)(C)c1ccccc1OCCn1c(=S)[nH]c2ccccc21 | -9.42 | 
8 | CCOc1ccc(OCCn2c(=S)[nH]c3ccccc32)cc1 | -11.2 | 
9 | Fc1cccc(OCCn2c(=S)[nH]c3ccccc32)c1 | -8.16 | 
10 | Fc1ccc2[nH]c(=S)n(CCOc3ccccc3)c2c1 | -2.84 | 
11 | Cc1ccc(C(C)C)c(OCCn2c(=S)[nH]c3cccc(C)c32)c1 | -14.8 | 
12 | CC(C)c1ccccc1OCCn1c(=S)[nH]c2ccccc21 | -18.4 | 
13 | O=c1[nH]c2ccccc2n1CCOc1ccccc1 | -5.21 | 
14 | COCc1nc2ccccc2n1CCOc1ccc(C(C)(C)C)cc1 | -11.4 | 
15 | Cc1ccc(C(C)C)c(OCCn2c(=S)[nH]c3ccc(Cl)cc32)c1 | -7.22 | 
16 | Cc1ccc(C(C)C)c(OCCn2c(=S)[nH]c3ccccc32)c1 |  | inactive
17 | CC(C)c1ccc(OCCn2c(=S)[nH]c3ccccc32)cc1 | -24 | 
18 | Cc1ccc(C(C)C)c(OCCn2c(=S)[nH]c3c(Cl)cccc32)c1 | -12.2 | 
19 | Fc1cccc2c1[nH]c(=S)n2CCOc1ccccc1 |  | inactive
20 | Cc1ccc(C(C)C)c(OCCn2c(=S)[nH]c3c(F)cccc32)c1 | 0.666 | 
